# Measured values published in PubChem BioAssay AID504915 (The Scripps Research Institute Molecular Screening Center, 2011).
# This is one part of the list. A number with no mark means an inactive call. Calls of active or inactive are those of the source. Cut-off read from the data, not from the text of the source: active = activation above about 17%; inactive = the rest.
# Target: 5-hydroxytryptamine receptor 5A (Homo sapiens) (UniProt P47898)
# Assay: HTR5A agonists, retest of hits, confirmation, cell-based, luminescence (AID 504915);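 note: 0% = cells with vehicle only and 100% = full reference agonist response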
# Details: HTR5A agonist cell assay, at 9.3 µM, hits give high values
# Sequence of 5-hydroxytryptamine receptor 5A (Homo sapiens) (P47898 whole entry, looked up): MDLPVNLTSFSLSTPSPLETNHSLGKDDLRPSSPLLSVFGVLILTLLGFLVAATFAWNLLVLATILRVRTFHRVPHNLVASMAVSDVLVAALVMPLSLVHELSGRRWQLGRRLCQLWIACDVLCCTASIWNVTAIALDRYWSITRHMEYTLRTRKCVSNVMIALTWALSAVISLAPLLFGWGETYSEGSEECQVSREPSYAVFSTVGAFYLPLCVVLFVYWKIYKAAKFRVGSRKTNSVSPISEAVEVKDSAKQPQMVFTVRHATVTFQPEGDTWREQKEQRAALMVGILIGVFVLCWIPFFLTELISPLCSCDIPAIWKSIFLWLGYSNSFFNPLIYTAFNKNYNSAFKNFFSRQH
row,Compound,activation
1,Cc1oc2c(F)c(F)c(F)c(F)c2c1S(=O)(=O)Nc1cccc(C(F)(F)F)c1,-4.5%
2,COc1ccc2[nH]cc(CCN3C(=O)c4ccc(C(=O)O)cc4C3=O)c2c1,-2.36%
3,O=C(Nc1ccc(C(=O)N2CCOCC2)cc1)Nc1cccc(C(F)(F)F)c1,43.1% (active)
4,COc1c(Cl)cc(C(=O)Nc2ccc(Cl)cn2)cc1Cl,4.5%
5,Cc1c(C(=O)OCC(=O)N(CCC#N)c2ccccc2)oc2c1ccc1ccccc12,61.4% (active)
6,COc1ccc(C(=O)O/N=C(\N)Cc2ccc(Cl)cc2Cl)cc1OC,10.9%
7,c1cc(-c2nn[nH]n2)ccc1CN1CCCCC1,-1.04%
8,CCCN(CCc1ccccc1)C1CCc2c(O)cccc2C1 (stereo not given),37.2% (active)
9,O=C(OC12CC3CC(CC(C3)C1)C2)c1ccc(NCc2cc(O)ccc2O)cc1,7.13%
10,O=C(c1cccnc1)N(c1cc2sc(=O)oc2c2ccccc12)S(=O)(=O)c1ccccc1,2.35%
11,CC(C)CC(=O)N/C(N)=N/c1nc2ccccc2s1,-0.51%
12,CCN(CC(=O)Nc1cccc(S(=O)(=O)N2CCCCC2)c1)Cc1ccccc1,1.96%
13,CC(=O)N1CCN(c2ccccc2NC(=S)NC(=O)c2cc3ccccc3o2)CC1,4.36%
14,CNC(=S)N/N=C/c1ccc(OCc2ccccc2)c(Br)c1,0.4%
15,CC1CCN(S(=O)(=O)c2nnc(NC(=O)COc3ccccc3F)s2)CC1,-0.56%
16,CCC(C)NC(=O)CCCc1ccccc1 (stereo not given),0.89%
17,CNc1nnc(-c2ccco2)s1,0.94%
18,Cc1ccc(C(=O)N/C(=C/c2ccco2)C(=O)NCCc2c[nH]c3ccccc23)cc1C,-0.29%
19,CC(NC(=O)c1cc(-c2ccccc2)on1)c1ccccc1 (stereo not given),-0.01%
20,COc1cccc(OCC(=O)Nc2ccccc2C(N)=O)c1,26.9% (active)
21,COC(=O)c1cc(S(=O)(=O)N2CCN(c3cc(C)ccc3C)CC2)c[nH]1,0.19%
22,CC(=O)COc1ccc2c(-c3ccccc3)cc(=O)oc2c1,4.18%
23,O=C(CC1Nc2ccccc2NC1=O)Nc1ccccc1 (stereo not given),3.07%
24,Cc1ccc(CCC(=O)Nc2ncc(Cc3cc(Cl)ccc3Cl)s2)o1,29.1% (active)
25,CCCOc1ccc(C(=O)C(CCC(CNCC)C(=O)c2ccc(OCCC)cc2)CNCC)cc1 (stereo not given),-4.56%
